Results: PubChem BioAssay AID1159580 (chemical genetic matrix, 2015)
Hit rate of the full screen: of about 5,500 compounds, about 2,000 (36%) were called active. Another 18% or so got no clear call; they are omitted. No stated cut-off is given here; in the data, active means normalized growth mostly below about 0.91 (no sharp cut-off); inconclusive means no clear call, values can overlap the other calls; inactive means mostly above about 0.92. This is one part of the list.

Assay: chemical genetic growth profiling, strain panel (AID 1159580);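 further: tested at 20 µM; growth read once vehicle control cultures reached saturation at 30 °C; 1 = growth at the plate median or of vehicle wells; lower values mean less growth of the strain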
Conditions: growth OD

Measured: normalized growth

c1ccc2c(c1)-c1cccc3cccc-2c13
active: S. cerevisiae deletion strains, locus YAL013W, strain DEP1, hits give low values 0.897 | S. cerevisiae deletion strains, locus YBR229C, strain ROT2, hits give low values 0.873 | S. cerevisiae deletion strains, locus YCL061C, strain MRC1, hits give low values 0.876 | S. cerevisiae deletion strains, locus YDL134C, strain PPH21, hits give low values 0.873 | S. cerevisiae deletion strains, locus YEL061C, strain CIN8, hits give low values 0.787 | S. cerevisiae deletion strains, locus YGR078C, strain PAC10, hits give low values 0.855 | S. cerevisiae deletion strains, locus YHR030C, strain SLT2, hits give low values 0.34 | S. cerevisiae deletion strains, locus YHR087W, strain rtc3, hits give low values 0.826 | S. cerevisiae deletion strains, locus YJR075W, strain HOC1, hits give low values 0.771 | S. cerevisiae deletion strains, locus YKL190W, strain CNB1, hits give low values 0.767 | S. cerevisiae deletion strains, locus YLR039C, strain RIC1, hits give low values 0.363 | S. cerevisiae deletion strains, locus YLR058C, strain SHM2 (second series), hits give low values 0.923 | S. cerevisiae deletion strains, locus YLR085C, strain ARP6, hits give low values 0.318 | S. cerevisiae deletion strains, locus YLR262C, strain YPT6, hits give low values 0.313 | S. cerevisiae deletion strains, locus YML094W, strain GIM5, hits give low values 0.757 | S. cerevisiae deletion strains, locus YMR307W, strain GAS1, hits give low values 0.428 | S. cerevisiae deletion strains, locus YNL153C, strain GIM3, hits give low values 0.906 | S. cerevisiae deletion strains, locus YNL298W, strain CLA4 (second series), hits give low values 0.694 | S. cerevisiae deletion strains, locus YNL322C, strain KRE1, hits give low values 0.932 | S. cerevisiae deletion strains, locus YNR030W, strain Alg12, hits give low values 0.721 | S. cerevisiae deletion strains, locus YPL055C, strain LGE1, hits give low values 0.666 | S. cerevisiae deletion strains, locus YPL241C, strain CIN2, hits give low values 0.648 | S. cerevisiae deletion strains, locus YPR135W, strain CTF4, hits give low values 0.483 | S. cerevisiae strains, strain wild type, hits give low values 0.863
inactive: S. cerevisiae deletion strains, locus YDL101C, strain DUN1, hits give low values 0.929 | S. cerevisiae deletion strains, locus YDR150W, strain NUM1, hits give low values 0.911 | S. cerevisiae deletion strains, locus YJL187C, strain SWE1, hits give low values 0.939 | S. cerevisiae deletion strains, locus YJR043C, strain POL32, hits give low values 0.929 | S. cerevisiae deletion strains, locus YMR219W, strain ESC1, hits give low values 0.949 | S. cerevisiae deletion strains, locus YMR263W, strain SAP30, hits give low values 0.916 | S. cerevisiae deletion strains, locus YOL006C, strain TOP1, hits give low values 0.764
